Test results: PubChem BioAssay AID1210 (NMMLSC, 2008)

Target: Estrogen receptor beta (Homo sapiens) (UniProt Q92731)
Assay: ERbeta ligand binders by competition, primary screen, cell-based, Cos7 ERbeta-GFP, flow cytometry (AID 1210);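 also: 0% = DMSO vehicle wells and 100% = complete loss of labeled estradiol signal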
Conditions: fluorescent estrogen binding, ligand binding inhibition, at 0.1 µM, stronger effect = higher value

Estrogen receptor beta (Homo sapiens), sequence (Q92731 whole entry, looked up): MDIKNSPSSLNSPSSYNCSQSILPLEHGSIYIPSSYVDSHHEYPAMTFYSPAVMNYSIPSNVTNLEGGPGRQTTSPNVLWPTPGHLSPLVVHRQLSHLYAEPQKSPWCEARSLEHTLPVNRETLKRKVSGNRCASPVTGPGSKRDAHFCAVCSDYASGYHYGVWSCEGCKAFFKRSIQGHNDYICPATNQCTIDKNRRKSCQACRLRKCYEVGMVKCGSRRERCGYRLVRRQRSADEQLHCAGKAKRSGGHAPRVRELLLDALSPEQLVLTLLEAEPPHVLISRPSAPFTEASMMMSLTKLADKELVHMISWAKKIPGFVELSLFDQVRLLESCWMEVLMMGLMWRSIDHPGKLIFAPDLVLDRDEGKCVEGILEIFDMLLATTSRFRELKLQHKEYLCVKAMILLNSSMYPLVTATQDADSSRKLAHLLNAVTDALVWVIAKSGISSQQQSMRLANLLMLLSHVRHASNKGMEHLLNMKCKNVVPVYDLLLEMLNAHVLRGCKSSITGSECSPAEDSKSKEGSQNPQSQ

| SMILES | inhibition [%] |
| --- | --- |
| CC(=O)c1ccc2c(c1)C1C(Cl)C(Sc3ccccc3[N+](=O)[O-])CC1C(c1ccccc1[N+](=O)[O-])N2 (centres undefined) | 6 |
| COc1ccc(Cn2c(N)c(C(=O)NCc3ccco3)c3nc4ccccc4nc32)cc1 | 13 |
| Cc1ccc(S(=O)(=O)Cc2ccc(C(=O)N3CCC4(CC3)OCCO4)o2)cc1 | 7 |
| O=C(O)c1ccc2c(c1)C1C(Cl)C(Sc3ccccc3[N+](=O)[O-])CC1C(c1cccc([N+](=O)[O-])c1)N2 (centres undefined) | 6 |
| CCOc1ccccc1N1C(=O)NC(=O)C(CCc2ccncc2)(CCc2ccncc2)C1=O | 35 |
| NC(=O)c1ccc(N=Nc2c(O)[nH]c(=O)[nH]c2=O)cc1 | 17 |
| C[C@H]1CCC[C@@H](O)CCC/C=C/c2cc(O)cc(O)c2C(=O)O1 | 62 |
| CC(=O)c1ccc2c(c1)C1C(Cl)C(Sc3ccccc3[N+](=O)[O-])CC1C(c1ccccc1)N2 (centres undefined) | 22 |
| O=C(O)c1cccc2c1NC(c1cccc([N+](=O)[O-])c1)C1CC(Sc3ccccc3[N+](=O)[O-])C(Cl)C21 (centres undefined) | 11 |
